Active and inactive are the calls of the source.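 How the source made its calls, unless noted: active means inhibition above 20% together with a positive visual image hit; inconclusive means visual image hit but inhibition not above 20%; inactive means no visual image hit.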
Legend:
[1] = inhibitors of TNFa-induced NFkB p65 translocation, primary screen, imaging, HUVEC, MLSMR starter and 10KST1 sets (AID 438); conditions: HUVEC TNFa-induced p65 nuclear translocation; cell count: measured here: nuclei count (cytotoxicity indicator), at 2.08 µM; inhibition: at 2 µM, stronger effect = higher value, 0% TNFa-plus-vehicle, 100% no-TNFa wells;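 further: compound added about 3h40 before a 20 min TNFalpha stimulation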;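 on inhibition: signal is the nuclear over cytoplasmic p65 intensity ratio per well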
[2] = reduction of polyQ htt aggregates in cells – imaging, exon1htt(103Q)mCFP cells, high-content imaging, primary screen (AID 483;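 active means visual image review flags a hit and inhibition of aggregation exceeds 20%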;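 further: compound exposure lasted 3 days before fixation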;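 on nuclei count: percent of the per-plate median nuclei count of sample wells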); conditions: exon1htt(103Q)mCFP cell line, aggregate imaging, at 2 µM; inhibition of aggregation: stronger effect = higher value; nuclei count: measured here: cell count, toxicity
[3] = endothelial E-selectin expression blockers – imaging, HUVEC, immunofluorescence, MLSMR starter and 10KST1 sets, primary screen (AID 487;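 active means visually confirmed hit in the image check and inhibition above 20%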;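 on inhibition: signal is fraction of cell area covered by stained E-selectin grains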;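 on nuclei count: 100% = median nuclei count of all wells on the same plate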); conditions: HUVEC TNFalpha-induced E-selectin immunofluorescence imaging, at 2 µM; inhibition: stronger effect = higher value; nuclei count: measured here: cell number, toxicity
[4] = target: Voltage-gated potassium channel subunit beta-2 (Rattus norvegicus) (UniProt P62483); experiment: inhibitors of rat Kvbeta2 reductase activity – biochemical, NADPH fluorescence, primary screen (AID 622;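 active means fluorescence slope higher than the sample average by over 3 SD, cut at about -0.22 in these data, passing the limit was not always enough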;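 further: slope of raw intensity against log time taken from 70 to 1610 s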); conditions: recombinant KvBeta, 4-cyanobenzaldehyde reduction, at 10 µM, stronger effect = higher value
[5] = target: Voltage-gated potassium channel subunit beta-2 (Rattus norvegicus) (UniProt P62483); experiment: enhancers of rat Kvbeta2 NADPH turnover – biochemical, NADPH fluorescence, primary screen (AID 623;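 active means NADPH fluorescence slope more negative than the mean of all samples by about 3 SD, 99.7% confidence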;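 further: fluorescence intensity change per second fitted from 20 to 320 s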); conditions: Recombinant KvBeta, NADPH fluorescence decrease slope, 10 min; at 10 µM; stronger effect = lower value
[6] = target: Alpha-2C adrenergic receptor (Homo sapiens) (UniProt P18825); experiment: compounds altering alpha2C-coupled GIRK flux – cell-based, HEK293 alpha2C/GIRK1/2, thallium flux, primary screen (AID 624;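 active means fluorescence slope after compound addition differing from the mean of all screened samples at 99.7% confidence, in either direction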;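 further: slope of fluorescence ratio to pre-addition baseline per second over 15 to 24 s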); conditions: thallium flux BTC fluorescence, at 10 µM, actives lie on both sides
[7] = blockers of RIG-like receptor reporter activation – cell-based, Sendai virus stimulus, luciferase, 10K MLSCN set, TLR/RLR signaling modifier project, primary screen (AID 602276;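 active means inhibition at or above 50% at 10 µM; inactive means inhibition below 50%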;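 further: firefly luciferase from ISG56 promoter only with Renilla not read in this screen; 0% = Sendai virus plus DMSO and 100% = medium plus DMSO without virus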); conditions: HEK293 RL24 IRF3 luciferase reporter, at 10 µM, stronger effect = higher value
[8] = TLR3 IRF3 reporter activation blockers – cell-based, poly I:C stimulus, luciferase, 10K MLSCN set, primary screen (AID 602277;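 active means inhibition of the reporter signal at or above 50%; inactive means inhibition below 50%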); conditions: HEK293-TLR3 RL24 IRF3 luciferase reporter, at 10 µM, stronger effect = higher value

Chain of Alpha-2C adrenergic receptor (Homo sapiens) (P18825 whole entry, looked up): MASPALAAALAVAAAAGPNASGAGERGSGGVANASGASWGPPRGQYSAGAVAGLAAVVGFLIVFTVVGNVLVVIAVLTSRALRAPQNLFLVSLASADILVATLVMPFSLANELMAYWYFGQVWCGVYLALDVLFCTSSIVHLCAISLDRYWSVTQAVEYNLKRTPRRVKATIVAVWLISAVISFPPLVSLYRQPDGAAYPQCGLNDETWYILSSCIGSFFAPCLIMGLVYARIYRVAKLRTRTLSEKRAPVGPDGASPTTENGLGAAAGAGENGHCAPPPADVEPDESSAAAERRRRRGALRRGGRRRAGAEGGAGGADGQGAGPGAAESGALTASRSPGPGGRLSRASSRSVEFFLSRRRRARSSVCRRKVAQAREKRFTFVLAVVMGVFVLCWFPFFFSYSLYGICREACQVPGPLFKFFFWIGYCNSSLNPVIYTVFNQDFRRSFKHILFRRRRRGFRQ
Chain of Voltage-gated potassium channel subunit beta-2 (Rattus norvegicus) (P62483 whole entry, looked up): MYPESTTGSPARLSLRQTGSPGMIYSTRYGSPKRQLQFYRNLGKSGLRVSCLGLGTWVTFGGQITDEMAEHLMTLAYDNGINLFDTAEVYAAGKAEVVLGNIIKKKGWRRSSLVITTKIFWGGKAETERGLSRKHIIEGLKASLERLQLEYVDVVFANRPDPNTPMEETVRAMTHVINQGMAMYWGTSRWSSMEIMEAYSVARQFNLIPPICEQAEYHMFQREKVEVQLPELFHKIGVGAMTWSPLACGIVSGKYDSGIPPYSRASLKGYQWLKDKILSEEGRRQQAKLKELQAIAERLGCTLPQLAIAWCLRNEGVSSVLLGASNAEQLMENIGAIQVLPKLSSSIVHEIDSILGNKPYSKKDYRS

Compound	cell count [1]	inhibition [1]	inhibition of aggregation [2]	nuclei count [2]	inhibition [3]	nuclei count [3]	fluorescence slope [4]	NADPH fluorescence slope [5]	slope [6]	inhibition [7]	inhibition [8]
CCCCOc1cc(=O)[nH]c(=O)[nH]1	379	11.7% (inactive)	14.6% (inactive)	84.2%	5.6% (inactive)	89.2%	-0.383 (inactive)	-5.2e-06 (inactive)	0.00308 (inactive)	10.4% (inactive)	8.55% (inactive)
C=C(C)Cn1c(N2CC(C)CC(C)C2)nc2c1c(=O)[nH]c(=O)n2C (centres undefined)	616	-8% (inactive)	-2.3% (inactive)	104%	-8.5% (inactive)	108%	-0.421 (inactive)	-1.7e-05 (inactive)	0.00499 (inactive)	12.7% (inactive)	41.2% (inactive)
COc1cccc(NC(=O)C2CCCN(S(=O)(=O)c3cccc4cccnc34)C2)c1 (centres undefined)	604	-1.7% (inactive)	25.4% (inactive)	90.7%	-62.8% (inactive)	106%	-0.559 (inactive)	-2e-05 (inactive)	0.00606 (inactive)	2% (inactive)	23.1% (inactive)
COc1ccc(Cn2nnnc2C(c2ccccn2)N2CCN(c3cc(Cl)ccc3C)CC2)cc1 (centres undefined)	669	-8% (inactive)	2.5% (inactive)	112%	-18.4% (inactive)	104%	-0.217 (inactive)	-1.3e-05 (inactive)	0.00703 (inactive)	21.3% (inactive)	37.4% (inactive)
O=C(NCC(=O)N(c1cnc2ccccc2c1)C(C(=O)NC1CCCC1)c1ccncc1)c1ccco1 (centres undefined)	501	-7.1% (inactive)	-3.6% (inactive)	102%	-6.5% (inactive)	107%	-0.532 (inactive)	5.2e-05 (inactive)	0.00551 (inactive)	15.1% (inactive)	17.8% (inactive)
Cc1nc2ccc(S(=O)(=O)NCC(=O)N3CCc4ccccc4C3)cc2s1	439	2.7% (inactive)	1.5% (inactive)	91.2%	-4.9% (inactive)	119%	-0.563 (inactive)	3.2e-05 (inactive)	0.00627 (inactive)	-4.3% (inactive)	-28.9% (inactive)
Cc1nc2ccc(NC(=O)NCc3ccco3)cc2s1	359	-2.2% (inactive)	21.2% (inactive)	100%	-15.3% (inactive)	82.3%	-0.338 (inactive)	5e-06 (inactive)	0.00475 (inactive)	-22.3% (inactive)	-83.4% (inactive)
CCOC(=O)c1cc2n(n1)C(C(F)(F)C(F)(F)F)CC(C)N2 (centres undefined)	650	-12.1% (inactive)	4.6% (inactive)	113%	-30.4% (inactive)	106%	-0.429 (inactive)	2.3e-05 (inactive)	0.00828 (inactive)	11.4% (inactive)	14.9% (inactive)
C[C@H](NC(=O)NCc1cccs1)C(=O)O	378	4.3% (inactive)	-9.8% (inactive)	102%	-52.5% (inactive)	72.1%	-0.576 (inactive)	-5.7e-05 (inactive)	0.00368 (inactive)	5.25% (inactive)	4.63% (inactive)
Cc1cc(C)n2nc(S(=O)(=O)N(C)c3ccccc3)nc2n1	679	-2.6% (inactive)	16.2% (inactive)	102%	-66.9% (inactive)	114%	-0.568 (inactive)	-5.7e-05 (inactive)	0.00717 (inactive)	7.86% (inactive)	34.2% (inactive)
COc1ccc(C2N(C(=O)c3ccccc3)CCN2C(=O)c2ccccc2)cc1	488	-13.6% (inactive)	-2.8% (inactive)	71.9%	-13.7% (inactive)	92.4%	-0.427 (inactive)	-7.3e-05 (inactive)	0.00622 (inactive)	7.08% (inactive)	24.3% (inactive)
O=C(Nc1ccccc1-c1ccccc1)NC1CCN(C(=O)N2CCOCC2)CC1	497	0% (inactive)	-19.4% (inactive)	113%	6.6% (inactive)	96.7%	-0.5 (inactive)	-4.4e-05 (inactive)	0.00404 (inactive)	13.4% (inactive)	18.7% (inactive)
Nc1cc(-c2ccc(Br)cc2)nn1S(=O)(=O)c1ccccc1	807	6.9% (inactive)	-1% (inactive)	93.9%	-57.9% (inactive)	109%	-0.609 (inactive)	-1.6e-05 (inactive)	0.00722 (inactive)	6.44% (inactive)	32.2% (inactive)
CN(C)C(=O)c1ccc(COc2ccccc2Br)o1	730	-11% (inactive)	27.2% (inactive)	71.4%	-26.4% (inactive)	104%	-0.606 (inactive)	-2.2e-05 (inactive)	0.0062 (inactive)	-40.1% (inactive)	-62.5% (inactive)

Reference: PubChem BioAssay
